Measurements: PubChem BioAssay (NCI)
Compounds without any hit were thinned out: in the full panel of roughly 79,000, 15% have a hit. Calls of active or inactive are those of the source. Cut-off read from the data, not from the text of the source: active = growth inhibition above about 70%; inactive = the rest.

Experiments:
[1] = NCI Yeast Anticancer Drug Screen. Data for the rad50 strain (AID 155);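 note: 0% = growth of vehicle-only cultures of the same strain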; conditions: S. cerevisiae rad50 strain growth inhibition; at 50.0 µM; stronger effect = higher value
Method in brief: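 Genetically altered yeast (DNA repair pathway); compound treatment; growth inhibition vs vehicle ctrl.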

[2] = NCI Yeast Anticancer Drug Screen. Data for the mec2-1 strain (AID 157); conditions: S. cerevisiae mec2-1 strain, at 50.0 µM, stronger effect = higher value
Method in brief: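 Each compound was tested on mec2-1 yeast, a strain altered in DNA damage repair or cell cycle control. Growth inhibition is reported relative to vehicle.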

[3] = NCI Yeast Anticancer Drug Screen. Data for the sgs1 mgt1 strain (AID 161);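 note: 0% = growth of cultures given vehicle only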; conditions: S. cerevisiae sgs1 mgt1 strain, at 50.0 µM, stronger effect = higher value
Method in brief: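 Test agents were incubated with a DNA-repair-mutant yeast strain. Growth was then read and compared against vehicle-treated controls.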

[4] = NCI Yeast Anticancer Drug Screen. Data for the cln2 rad14 strain (AID 165);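 note: 0% = growth equal to vehicle treated cultures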; conditions: S. cerevisiae cln2 rad14 strain, at 50.0 µM, stronger effect = higher value
Method in brief: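 Test compounds were added to cln2 rad14 yeast cultures; inhibition of growth was then determined by comparison with vehicle treatment.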

[5] = NCI Yeast Anticancer Drug Screen. Data for the bub3 strain (AID 167); conditions: S. cerevisiae bub3 mutant strain, at 50.0 µM, stronger effect = higher value
Method in brief: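 Yeast carrying a defined mutation is treated with each compound, and growth is compared with that of vehicle-exposed cells to give inhibition.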

[6] = NCI Yeast Anticancer Drug Screen. Data for the mlh1 rad18 strain (AID 175); conditions: S. cerevisiae mlh1 rad18 strain growth inhibition; at 50.0 µM; stronger effect = higher value
Method in brief: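 Inhibition values reflect reduced growth of mutant yeast versus vehicle-treated controls following compound exposure; the mutations affect DNA damage repair.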

Measured: growth inhibition

Cc1cc2nc3ccc(O)cc3[n+](C)c2cc1N
inactive: [1] 57.7% | [2] 28.6% | [3] 31.6% | [4] 31.1% | [5] 15.9% | [6] 26.3%

Brc1cc(Br)c2c(c1)CN(C1CCCCC1)CO2 (tested in a mixture with another compound)
inactive: [1] -0.15% | [2] 3.85% | [3] -0.4% | [4] -18.9% | [5] -1.6% | [6] -7.45%

NC(=S)Nc1ccccc1Cl
inactive: [1] -14.3% | [2] -6.2% | [3] 15.6% | [4] -18.1% | [5] -10.8% | [6] 10.6%

[O-]c1c(Cl)c(Cl)c(O[P+](c2ccccc2)(c2ccccc2)c2ccccc2)c(Cl)c1Cl
active: [1] 99.2% | [2] 99.4% | [3] 99.5% | [4] 97.9% | [5] 99% | [6] 99.2%

Brc1ccc(/C(=N/Nc2ccccc2)Oc2ccccc2)cc1
inactive: [1] 17.6% | [2] 1.8% | [3] 16.1% | [4] 25.3% | [5] 14.8% | [6] 19.6%

Nn1cnc2nccnc2c1=O
inactive: [1] 1% | [2] 4.65% | [3] -10.7% | [4] -17.4% | [5] 2.4% | [6] -5.6%

CC(C)C(=O)Nc1ccc(Cl)c(Cl)c1
inactive: [1] 33.9% | [2] 6.35% | [3] 44.3% | [4] 41.2% | [5] -4.05% | [6] 58.1%

O=C(O)Cc1ccccc1[N+](=O)[O-]
inactive: [1] 8.55% | [2] -12.1% | [3] -10.9% | [4] -16.9% | [5] -21.8% | [6] -3.95%

COC(=O)c1s/c(=N\C(=S)N(C)C)n(-c2ccc(Cl)cc2)c1C(=O)OC
inactive: [1] -0.4% | [2] 2.25% | [3] -4.1% | [4] -40.1% | [5] -21.9% | [6] -3.2%

O=S1(=O)C(c2cccc(C(F)(F)F)c2)=C(O)c2cc3ccccc3nc21
inactive: [1] 47.9% | [2] 21% | [3] 49.2% | [4] 33.2% | [5] -4.6% | [6] 18.6%

COc1ccc(C2Oc3cc(OC)c(OC)cc3C2CCl)cc1OC (stereo not drawn)
inactive: [1] -20.1% | [2] 1.85% | [3] -46.8% | [4] -0.4% | [5] -26.9% | [6] -35.2%

COc1ccccc1/C=C(\C)C(=O)O
inactive: [1] 10.8% | [2] -15.3% | [3] -6.2% | [4] 0.05% | [5] -11.3% | [6] -16.1%

CCCCN(CCO)CC(O)Cn1cnc2c(N)ncnc21 (stereo not drawn)
inactive: [1] 17.4% | [2] 13.9% | [3] 8.85% | [4] 0.7% | [5] -5.65% | [6] 21.3%

C[C@]12CCC(=O)C=C1CC[C@@H]1C2=CC[C@]2(C)/C(=C\CO)CC[C@@H]12
inactive: [1] 7.5% | [2] -14.4% | [3] 10.8% | [4] -5.4% | [5] -10.8% | [6] 9.4%

COc1cccc(Nc2nc(N)nc(N)c2N)c1
inactive: [1] -4.2% | [2] -35.8% | [3] -6.3% | [4] 10.1% | [5] -19.6% | [6] 14%

N/N=C1/CCCc2nonc21
inactive: [1] -19.7% | [2] -17.1% | [3] -29.4% | [4] -22.2% | [5] -25.4% | [6] -48.4%

C#Cc1cccc(N=Cc2cc(Br)cc(OC)c2O)c1
inactive: [1] -23.4% | [2] -6.7% | [3] 1.3% | [4] 4.8% | [5] 5% | [6] 3.95%

COc1ccccc1Nc1nc(N)nc(N)c1N
inactive: [1] 0.85% | [2] -3.65% | [3] 5% | [4] -3.75% | [5] -4.9% | [6] 11.2%

CC(C)NCC(C)(C)[N+](=O)[O-]
inactive: [1] 5.05% | [2] -8.55% | [3] 3.65% | [4] -4.1% | [5] 3.3% | [6] -0.95%

CCC(=O)Nc1ccc(C)cc1C
inactive: [1] 23.7% | [2] 12.9% | [3] 9.8% | [4] 13.7% | [5] 2.6% | [6] 3.45%

O=C1C2CCCC3CCCC(C(=O)N1NC1CCCCC1)C32 (stereo not drawn)
inactive: [1] 39.4% | [2] 28.6% | [3] 27.9% | [4] 29.7% | [5] 53.4% | [6] 49%

CCOC(=O)Cc1cccnc1N
inactive: [1] -3.15% | [2] -9.45% | [3] -19.9% | [4] -3.9% | [5] 1% | [6] -2.25%

CCOCCOC(=O)c1ccc(C(C)C)cc1
inactive: [1] 4.9% | [2] 1.75% | [3] 7.8% | [4] -12.8% | [5] 5.25% | [6] 3.5%

N#Cc1ccccc1NC(=O)C(=O)C1NC(=S)NC1=O (stereo not drawn)
inactive: [1] 15.4% | [2] -1.75% | [3] 26% | [4] 13.6% | [5] -3.2% | [6] 18.1%

CC#CCCCC1(C)CCNC1=S (stereo not drawn)
inactive: [1] 13.8% | [2] 10.2% | [3] 30.5% | [4] 21.9% | [5] 0.8% | [6] 24.6%

CCOc1ccc(NC(=O)CC2SC(=Nc3ccc(C)cc3C)NC2=O)cc1 (stereo not drawn)
inactive: [1] 12.6% | [2] 24.5% | [3] 33.3% | [4] 44.3% | [5] 39.4% | [6] 28.8%

C1OC[C@@H]([C@H]2COCO2)O1
inactive: [1] -15.4% | [2] -11.4% | [3] -7% | [4] -0.8% | [5] 1.95% | [6] -11.7%

C=C(N1CCCCC1)N1CCCCC1
inactive: [1] -2.75% | [2] -25.1% | [3] -9.15% | [4] -46.5% | [5] -15.9% | [6] -11.4%

O=C(O)c1c[nH]c2c([N+](=O)[O-])cccc2c1=O
inactive: [1] 40.4% | [2] 16.5% | [3] 30.7% | [4] 8.5% | [5] 13.6% | [6] 28.4%

CC(C)(CCCOc1ccccc1)NC(=O)c1ccccc1
inactive: [1] 17.2% | [2] -1.15% | [3] -3.5% | [4] 15.5% | [5] 15.3% | [6] 6.15%

SCCc1ccccc1
inactive: [1] -8.85% | [2] -35.1% | [3] -8.9% | [4] -14% | [5] 11.9% | [6] -3.15%

CN(C)Cc1cc(C(C)(C)C)cc(CNC2CCCCC2)c1O
inactive: [1] -2.9% | [2] -6.45% | [3] -26.9% | [4] -6.4% | [5] -24.4% | [6] 19.9%

CC(=O)N(C)c1ccc(NC(=O)Nc2c(C)cccc2C)cc1
inactive: [1] 6.55% | [2] 10% | [3] 10.7% | [4] 4.85% | [5] 19.6% | [6] 15.6%

N/N=C(/Cc1ccccc1)NNO
inactive: [1] 30.4% | [2] 13.8% | [3] 27.1% | [4] 22.4% | [5] 12.8% | [6] 22.2%

C/C(=N\NC(N)=S)c1cc(C)c(C)cc1C
inactive: [1] 34.3% | [2] 5.55% | [3] 50% | [4] 17.2% | [5] -7.95% | [6] 65.8%

CCC(CO)(CO)CBr
inactive: [1] 3.75% | [2] -1.1% | [3] 0.6% | [4] -14.7% | [5] -4.9% | [6] 9.55%

O=[N+]([O-])c1cccc(NSNc2cccc([N+](=O)[O-])c2)c1
inactive: [1] 18.1% | [2] 23.9% | [3] 25.6% | [4] 23.1% | [5] 6.45% | [6] 11%

CCCCCC(=O)OCCCc1ccccc1
inactive: [1] 28.9% | [2] 2.9% | [3] -0.3% | [4] -12.9% | [5] 19.4% | [6] -6.8%

COc1ccc(NS(=O)c2cccc(C)c2)cc1 (stereo not drawn)
inactive: [1] -8.05% | [2] -11.1% | [3] -16.1% | [4] -18.3% | [5] -3.1% | [6] 9.4%

CN(C(=O)Cl)c1ccccc1
inactive: [1] 9.1% | [2] -9.35% | [3] 7.8% | [4] 8.6% | [5] 16.8% | [6] 16.8%

OCC1CCCCCCC1
inactive: [1] -4.25% | [2] -19.7% | [3] -3.15% | [4] 18.4% | [5] -3.65% | [6] -10.4%

CCCN(CCC#N)C(=S)Nc1ccc(C)c(C)c1
inactive: [1] -13.1% | [2] -54.7% | [3] -3.1% | [4] -7.5% | [5] -41.6% | [6] -27.9%

CCCCCCCCCCCCCCCC(=O)Oc1ccc(C(=S)N2CCOCC2)cc1
inactive: [1] 20.8% | [2] 1.25% | [3] 2.4% | [4] 2.9% | [5] 5.05% | [6] 13.9%
